# Shown are actives, neighbours in structure and some others; about 5.8% of the full set was active somewhere.
# KB-V1 cytotox: KB-V1 MDR subline cytotoxicity; AID 1347076; 3.4% of 400,000 active; KB-V1 MDR cells viability, CellTiter-Glo, 72 h; Potency, µM (doses to about 46.1 µM), most hits filed as cytotoxic; further: nearly all actives have a fitted effect of over 60% in size
#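 KB-V1 cells (P-gp-expressing MDR subline of KB-3-1) in phenol-red-free DMEM with 10% FBS were exposed to library compounds over a concentration series for 72 h at 37 degrees C. Viability read by CellTiter-Glo luminescence; concentration-effect curves fitted after normalization.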
# KB-3-1 cytotox: KB-3-1 parental cell cytotoxicity; KB-3-1 viability, CellTiter-Glo ATP luminescence, 72 h; Potency, µM (titrated, usually from 46.1 µM), usual class: cytotoxic; 1.4% of 400,000 active; further: nearly all actives have a fitted effect of over 60% in size
#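 Viability of parental KB-3-1 cells, measured by CellTiter-Glo luminescence, followed a 72 h incubation at 37 °C with pinned compounds in phenol-red-free DMEM containing 10% FBS.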
# PINK1 expr mod: modulators of PINK1 expression. PINK1 immunofluorescence, high-content cytometry, 24 h. Potency, µM (top dose mostly 76.6 µM), most hits filed as activators. 0.2% of 410,000 active. AID 624263; active means well fitted activation curve with a large enough effect; inconclusive means small, poorly fitted or top-dose-only effect; cell line not stated here; further: nearly all actives have a fitted effect of over 65% in size
#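 A stable cell line was treated with compounds at 5 concentrations for 24 hours, with CCCP as control. PINK1 levels and mitochondrial localization were measured by immunofluorescence with mitochondrial, cell and nuclear markers after fixation, read by laser-scanning cytometry.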
# 12-LOX inh: ALOX12 (human) lipoxygenase inhibition; Potency, µM (top dose mostly 108 µM), actives largely listed as inhibitors; purified 12hLO, xylenol orange hydroperoxide absorbance; 1.1% of 580,000 active
# Target sequence (P18054 whole entry, looked up): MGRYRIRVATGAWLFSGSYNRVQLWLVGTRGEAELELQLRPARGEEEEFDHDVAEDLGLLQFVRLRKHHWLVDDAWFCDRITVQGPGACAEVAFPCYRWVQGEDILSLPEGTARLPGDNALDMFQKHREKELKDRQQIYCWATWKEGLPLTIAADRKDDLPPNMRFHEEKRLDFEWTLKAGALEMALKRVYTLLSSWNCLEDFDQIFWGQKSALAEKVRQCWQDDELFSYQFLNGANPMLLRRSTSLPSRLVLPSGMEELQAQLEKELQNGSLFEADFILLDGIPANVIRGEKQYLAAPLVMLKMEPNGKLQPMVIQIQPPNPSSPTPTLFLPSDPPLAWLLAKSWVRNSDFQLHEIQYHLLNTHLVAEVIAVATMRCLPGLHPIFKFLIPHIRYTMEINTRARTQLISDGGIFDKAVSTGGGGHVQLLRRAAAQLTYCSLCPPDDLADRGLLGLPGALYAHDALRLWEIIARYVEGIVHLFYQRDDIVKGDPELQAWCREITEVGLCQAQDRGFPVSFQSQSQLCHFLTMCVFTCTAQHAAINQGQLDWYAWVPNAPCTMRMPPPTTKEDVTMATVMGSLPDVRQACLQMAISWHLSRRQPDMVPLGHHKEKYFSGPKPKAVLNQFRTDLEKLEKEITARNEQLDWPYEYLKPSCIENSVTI
#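 Purified human 12hLO at 150 nM in 25 mM Hepes, 0.01% Triton X-100, pH 7.0, preincubated 15 min at room temperature with compound. Reaction started with 40 uM arachidonic acid, 30 min at room temperature. Hydroperoxide measured by Fe-xylenol orange, 573/405 nm absorbance ratio.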
# SW480 rereplic: inducers of DNA re-replication in SW480 colon cancer cells. SW480 DNA re-replication, Hoechst DNA content imaging, 48 h. Potency, µM (series often up to 46.1 µM), hits mostly activators. 1.8% of 340,000 active. AID 624297; further: nearly all actives have a fitted effect of over 55% in size
#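 SW480 cells exposed to compounds for 48 hr at 37 C, 5% CO2, then Hoechst-stained 40 min. Nuclear DNA content imaged by fluorescence scanning (405 nm excitation, 500-530 nm emission); re-replication scored as increased high-intensity nuclei.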
# MCF10A rereplic: induces DNA re-replication in MCF 10a normal breast cells. MCF 10A DNA re-replication, Hoechst nuclear intensity, 48 h. Potency, µM (top dose mostly 46.1 µM), most hits filed as activators. 2.9% of 350,000 active. AID 624296; further: nearly all actives have a fitted effect of over 50% in size
# A number is an active result; – = inactive; ? = inconclusive; · = not tested or not shown; [ ] = remark or other dose. Unless noted, the call rests on the fitted dose curve; in most records, active means well fitted curve in the direction sought with a large enough effect; inconclusive means small, poorly fitted or top-dose-only effect, or another doubt; inactive means no such curve, though single readings can be large; an effect the other way counts as inactive or inconclusive.
SMILES,KB-V1 cytotox,KB-3-1 cytotox,PINK1 expr mod,12-LOX inh,SW480 rereplic,MCF10A rereplic
COc1cccc(-c2nnc3sc(C4CCCCC4)nn23)c1,3.66µM,?,–,–,–,?
O=C(c1ccc(Cl)cc1)c1oc2ccccc2c1CS(=O)(=O)c1ccccc1,6.51µM,–,–,–,–,?
O=C(Nc1c(NCc2ccccc2)c2ccccc2oc1=O)c1ccccc1Cl,·,·,·,–,·,·
CSc1ccc(C)c(C(=O)NC2CCCCC2)c1,·,·,·,–,·,·
C/C(=N\NC(=S)NC1CCCCC1)c1ccc(OC(F)F)cc1OC(F)F,?,?,?,28µM,–,?
CN1CCc2c(OCC(=O)N3CCC(Cc4ccccc4)CC3)cccc2C1=O,?,18.4µM,–,–,–,–
COC(=O)c1cc(OC)c(OC)cc1NC(=O)Cn1nnc(-c2ccccc2Cl)n1,?,–,–,–,15µM,–
O=C(CSc1ccsc1[N+](=O)[O-])N1CCN(c2ccccc2)CC1,?,5.8µM,–,–,–,–
Cc1ccc(SCc2ccc(C(=O)Nc3ccccc3C(=O)NC(C)C)cc2)cc1,–,–,–,–,–,–
Cn1nc([N+](=O)[O-])nc1Oc1ccccc1F,–,–,–,–,–,–
COc1ccccc1N(C)S(=O)(=O)c1ccc(C(=O)OCn2nnc3ccccc3c2=O)cc1,·,·,·,–,·,·
CC(=O)NCc1cc(C)cc2c(C)c(C)[nH]c12,·,·,·,–,·,·
CC(NC(=O)c1ccccc1NC(=O)CN1CCc2ccccc2C1)c1ccccc1 (stereo unspecified),18µM,?,–,–,?,26µM
Cc1cccc(NC(=O)c2ccccc2SCc2ccc(F)cc2)n1,21µM,–,–,–,–,–
CCOc1ccc(CCn2c(-c3ccco3)nc3ccccc3c2=O)cc1OCC,7.3µM,?,–,–,?,?
COC(=O)N/N=C\c1ccccc1OC/C=C/c1ccccc1,–,–,–,·,16µM,?
Cc1ccc(-c2ccc(=O)n(Cc3noc(C(=O)NC(C)Cc4ccco4)n3)n2)cc1 (stereo unspecified),·,·,·,–,·,·
COc1cc(-c2cnc3c(NC=O)cc(-c4ccc(C)cc4)cn23)cc(OC)c1OC,0.581µM,0.164µM,–,?,·,·
CCc1c(N)nc(N)nc1Nc1ccccc1Cl,?,–,–,–,–,–
CC(Oc1ccc(F)cc1)C(=O)Nc1cc(S(=O)(=O)N2CCCCC2)ccc1N1CCOCC1 (stereo unspecified),?,–,–,?,–,–
C[C@H](CO)N1C[C@H](C)[C@H](CN(C)S(=O)(=O)c2cccs2)Oc2ccc(NC(=O)Nc3ccc4c(c3)OCO4)cc2CC1=O,?,?,–,–,16.4µM,?
COc1cc(C(=O)Nc2ccccc2NC(=O)c2cc(OC)c(OC)c(OC)c2)cc(OC)c1OC,–,–,–,–,–,–
O=C(COC(=O)CC(c1ccccc1)c1ccccc1)NCc1ccc(Cl)cc1,23.1µM,–,?,–,?,?
CC(CN1CCOCC1)NS(=O)(=O)c1cc(F)cc(F)c1 (stereo unspecified),·,·,·,–,·,·
Cc1ccc(C(=O)Nc2ccc3ncnc(N4CCCC4)c3c2)s1,·,·,·,–,·,·
SMILES,KB-V1 cytotox,KB-3-1 cytotox,PINK1 expr mod,12-LOX inh,SW480 rereplic,MCF10A rereplic
CN(CC(=O)NCCc1ccc(S(N)(=O)=O)cc1)Cc1ccc(Cl)cc1Cl,16µM,?,–,–,–,–
CC(=O)ON=C1C(c2c(O)[nH]c3cc(Br)ccc23)=Nc2ccccc21,·,·,·,–,·,·
CC1CCC/C(=N\NC(=O)Nc2ccccc2)C1 (stereo unspecified),–,–,–,–,–,–
O=C(CN1C(=O)NC2(CCCCC2)C1=O)N1CCN(S(=O)(=O)c2ccc(Cl)s2)CC1,–,–,–,?,–,–
COc1cc(Nc2nc3ccccc3nc2NS(=O)(=O)c2ccc([N+](=O)[O-])cc2)cc(OC)c1OC,?,–,–,–,?,–
CC1=CC(=C(C#N)c2nc3ccccc3s2)C=C(C)N1CC1CCCO1 (stereo unspecified),–,–,–,?,23.1µM,13µM
O=C1NC(c2cccc(Br)c2)=N/C1=C\c1ccco1,–,–,–,45µM,–,?
CN(Cc1cccs1)C(=O)COc1cccc2c1OC(C)(C)C2,18µM,–,–,–,–,–

# Screening data: PubChem BioAssay, National Center for Advancing Translational Sciences (NCATS)
